Experimental data as given in PubChem BioAssay AID504386 (National Center for Advancing Translational Sciences (NCATS), 2011).
Records with an inconclusive call do not appear. Where a call stands in place of a potency, no number is given. Active and inactive are the calls of the source. The call rests on the fitted dose curve; in most records, active means well fitted curve in the direction sought with a large enough effect; inconclusive means small, poorly fitted or top-dose-only effect, or another doubt; inactive means no such curve, though single readings can be large or run the other way.

Target: Runt-related transcription factor 1 (Homo sapiens) + Core-binding factor subunit beta (Homo sapiens) (UniProt Q01196+Q13951)
Sequence (Q01196 whole entry, looked up): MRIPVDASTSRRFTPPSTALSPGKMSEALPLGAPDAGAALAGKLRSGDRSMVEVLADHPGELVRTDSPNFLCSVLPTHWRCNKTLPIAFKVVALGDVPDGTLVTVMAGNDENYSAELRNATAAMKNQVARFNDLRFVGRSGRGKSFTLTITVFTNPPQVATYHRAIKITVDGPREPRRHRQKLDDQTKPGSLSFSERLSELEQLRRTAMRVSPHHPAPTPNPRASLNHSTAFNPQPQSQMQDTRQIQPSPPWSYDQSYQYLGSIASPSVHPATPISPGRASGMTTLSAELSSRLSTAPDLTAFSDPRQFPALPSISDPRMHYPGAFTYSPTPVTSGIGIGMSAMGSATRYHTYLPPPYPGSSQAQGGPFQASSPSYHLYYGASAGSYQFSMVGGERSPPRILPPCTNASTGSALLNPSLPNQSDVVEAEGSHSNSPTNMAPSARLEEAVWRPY
Sequence (Q13951 whole entry, looked up): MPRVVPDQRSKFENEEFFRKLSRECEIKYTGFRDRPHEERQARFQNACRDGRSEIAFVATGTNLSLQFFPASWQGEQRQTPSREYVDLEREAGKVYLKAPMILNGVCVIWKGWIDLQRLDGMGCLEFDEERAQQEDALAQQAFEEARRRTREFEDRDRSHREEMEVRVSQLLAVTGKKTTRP
Assay: qHTS Assay for Compounds Blocking the Interaction Between CBF-beta and RUNX1 for the Treatment of Acute Myeloid Leukemia: SAR for Probe
Source text: NIH Chemical Genomics Center [NCGC] NIH Molecular Libraries Probe Production centers Network [MLPCN] MLPCN Grant: X01MH083259-01 Assay Submitter (PI): Paul Liu NCGC Assay Overview: Core Binding Factor (CBF) abnormalities are associated with 20-25% of all acute myeloid leukemias (AML), of which 5-10% are further sub classified as acute myelomonocytic leukemia with eosinophilia, also known as M4Eo in the FAB classification scheme. This subtype of leukemia is usually associated with chromosome 16 inversion (p13:q22). Chromosome 16 inversion results in formation of the fusion oncogene CBFB-MYH11, which encodes the fusion protein CBF-beta-SMMHC. […] It has been hypothesized that the interference of CBF-beta and RUNX1 binding could have therapeutic implications for patients with CBF mediated leukemias. We developed a CBF-beta and RUNX1 binding assay in AlphaScreenTM format and optimized it for high throughput screening to search for inhibitors. The goal of this project is to screen MLPCN's compound collection (MLSMR) for identifying the inhibitors of the interaction between CBF-beta and RUNX1 proteins as research probes. If these probes work well in the animal models, the ultimate goal of this project is to development a new drug treatment for this disease. This assay can not be used to assess how apparent inhibitors interfere with protein binding, and whether inhibitors specifically bind to either protein. Disruption of this protein-protein interaction, through any mechanism, is the intended target activity. The present data set was run to confirm the activity of analogs to the probe in the primary screening assay.
NCGC Assay Protocol Summary: Step, Parameter, Description (1) Reagent, 3 uL CBFb-His/RUNX1-biotin mix incubated together for 20 minutes at room temperature (30 nM each) (2) Compound or control, 23 nL compound stock solution (3) Incubation, 15 minutes at Room temperature (4) Reagent, 1 uL 50 ng each of beads (Nickel beads and streptavidin beads) (5) Incubation, 90 minutes at Room temperature (6) Detection, […], Envision reader in AlphaScreenTM mode Keywords: MLSMR, MLPCN, NIH Roadmap, qHTS, NCGC, Core binding factor, CBF, CBF-beta, Acute myeloid leukemia

| Structure (SMILES) | Potency |
| --- | --- |
| NCC(=O)Nc1ccc(Cl)cc1C(=O)c1ccc[nH]1 | 29.6 µM (active) |
| CC(C)[C@H](N)C(=O)Nc1ccc(Cl)cc1C(=O)c1ccc[nH]1 | inactive |
| CCC(=O)Nc1ccc(Cl)cc1C(=O)c1ccc[nH]1 | inactive |
| C[C@H](N)C(=O)Nc1ccc(Cl)cc1C(=O)c1ccc[nH]1 | inactive |
| NCCC(=O)Nc1ccc(Cl)cc1C(=O)c1ccc[nH]1 | inactive |
| NCCCC[C@H](N)C(=O)Nc1ccc(Cl)cc1C(=O)c1ccc[nH]1 | inactive |
